Several values for one entry are separate records, joined by “and”; a condition that tells them apart may be missing. Equal entries are not always repeated. Activity calls are given as the source filed them. How the source made its calls: active means hit-call score of the fitted dose curve at least 0.9, where 1 is the maximum; inactive means score below 0.9.

The AC50 is the concentration at which the activity in the assay is half-maximal.

This assay in a line: CCTE_Shafer_MEA_dev_firing_rate_mean: CCTE's Neural Network Formation Assay for Mean Firing Rate, Shafer Lab (AID 2284031).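 On AC50: curve fitted for loss of firing so AC50 reflects decreased mean firing rate.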 On the procedure:
CCTE_Shafer_MEA_dev assay is conducted using Axion Biosystems 48 well microelectrode array (MEA) plates and Maestro recording system. Each well of the MEA plate contains a grid of 16 microelectrodes embedded in the culture surface. Electrically active cells, such as neurons, can be cultured over the electrodes, and electrical activity in these cells can be recorded extracellularly. The spontaneous firing of neurons is captured from each electrode on a microsecond timescale providing both temporally and spatially precise data. […] The CCTE_Shafer_MEA_dev assay uses primary cultures of rat cortical neurons. Recordings are made on days post-plating 5, 7, 9 and 12. As these cultures mature over time, neural networks develop functional activity and form cohesive networks in which electrical activity can be highly coordinated. CCTE_Shafer_MEA_dev_firing_rate_mean is 1 of 19 assay components of the CCTE_Shafer_MEA_dev assay. It measures the frequency of spikes (action potential firings) as the total number of spikes divided by the length of the recording in a microelectrode array (MEA) using Axion Biosystems Maestro 768 channel amplifier with the AxIS adaptive spike detector. The firing rate is averaged across the active electrodes to report a well-mean value. To collapse across multiple recordings made on days post-plating 5, 7, 9 and 12, the trapezoidal area-under-the-curve of the component is calculated.Data from the assay component CCTE_Shafer_MEA_dev_firing_rate_mean was analyzed into 1 assay endpoint. This assay endpoint, CCTE_Shafer_MEA_dev_firing_rate_mean, was analyzed in the negative analysis fitting direction relative to DMSO as the negative control and baseline of activity. Using a type of functional reporter, gain or loss-of-signal activity can be used to understand electrical activity.
On the day prior to culture, each well was coated thoroughly with 150 uL of 0.05% polyethyleneimine (PEI, Sigma Cat P3143) in 50 mM HEPES (Sigma Cat H7523) at a pH of 8. The plate was incubated at 37C for one hour. PEI was rinsed out with 500 uL of sterile water three times. Plates were stored at 4C until the day of culture. This culture was plated at a seeding density of 1.5 x 10^5 cells/well on a 48-well MEA plate, prepared as described above. Cells were administered via a 25 uL media/laminin ([…]; Sigma Cat L2020-1MG) drop directly onto the microelectrode array, as adding the cells with the laminin results in better attachment than pre-coating with laminin. After 2 hours, an additional 475 uL of cortical media was added and the cells returned to the incubator. Exposure starts at day 0 of plating and is continued over twelve days of network development until the experiment is terminated. Cells are fed with fresh medium on DIV 5 and 9, following the recordings on those days. The entire volume of media in the well is exchanged and any vehicle or compound treatment is renewed. Complete details are found in OP-NHEERL/ISTD/SBB/TJS/2015-03-r0 (available on request, email shafer.tim@epa.gov). Measurement of the electrical activity is non-invasive, and recordings can be made from the same plate over multiple different days of the culture. In cortical neurons, this allows for the measurement of extracellular action potentials over the period during which networks form in the MEA plate.
Regarding `ClC1(Cl)C2(Cl)C3(Cl)C4(Cl)C(Cl)(Cl)C5(Cl)C3(Cl)C1(Cl)C5(Cl)C24Cl` (stereo unspecified), the result was inactive.

Regarding `CCC(=O)C(CC(C)N(C)C)(c1ccccc1)c1ccccc1` (stereo unspecified), the AC50 was 3.42 µM (active).

With `O=C(O)C(F)(F)C(F)(F)C(F)(F)C(F)(F)C(F)(F)C(F)(F)F`, the call was inactive.

For `Cn1sc(Cl)cc1=O`, the concentration at half-maximal activity (AC50) is 8.69 µM (active).

Consider `O=C1C2(Cl)C3(Cl)C4(Cl)C(Cl)(Cl)C5(Cl)C3(Cl)C1(Cl)C5(Cl)C24Cl` (stereo unspecified), for which the AC50 was 3.94 µM (active).

Take `CCOP(=S)(OCC)Oc1nc(Cl)c(Cl)cc1Cl`: the half-maximal activity concentration (AC50) was 13.3 µM (active) and 2.98 µM (active) and 12 µM (active).

Regarding `C=C(C)C(=O)[O][Sn]([CH2]CCC)([CH2]CCC)[CH2]CCC`, the concentration at half-maximal activity (AC50) is 0.00431 µM (active).

Consider `CC(=O)[O][Hg][c]1ccccc1`, for which the AC50 is 0.00554 µM (active).

Take `CC(C)(C)c1cc(O)ccc1O`: the call was inactive.

With `COP(=O)(OC)O/C(=C\Cl)c1cc(Cl)c(Cl)cc1Cl`, the compound was classed as inactive.

On to `O=C(O)C(F)(F)C(F)(F)C(F)(F)C(F)(F)C(F)(F)C(F)(F)C(F)(F)C(F)(F)C(F)(F)C(F)(F)F`, for which the compound was classed as inactive.

The values above are taken from PubChem BioAssay (EPA / NIEHS).
